Results: PubChem BioAssay (Tox21)
Records with an inconclusive call do not appear. The source made the active and inactive calls. Unless noted, the call rests on the fitted dose curve.

What was measured:
[1] = qHTS assay to identify small molecule agonists of the sonic hedgehog signaling (Shh) pathway (AID 1259368); settings: NIH/3T3 Gli1-Luc reporter, luciferase, 24 h; series mostly up to 92.4 µM;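 further: NIH/3T3-derived 3T3Gli1-Luc cells carrying a stable Gli1-driven firefly luciferase reporter; nearly all actives have a fitted effect of over 15% in size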
Method in brief: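 A Gli1 transcriptional response element controlled firefly luciferase in 3T3Gli1-Luc cells. Compounds and a positive control were added 4 hr after plating, and cells were incubated a further 24 hr at 37 C before luminescence detection.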

[2] = qHTS assay to identify small molecule antagonists of the sonic hedgehog signaling (Shh) pathway (AID 1259369); settings: NIH/3T3 Gli1-Luc reporter, Shh antagonist, luminescence 24 h; series mostly up to 92.4 µM; further: nearly all actives have a fitted effect of over 45% in size
Method in brief: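 For antagonist detection, the reporter line received test compounds together with conditioned medium, incubated 24hr at 37 C, 5% CO2, then luminescence was recorded following 30min room-temperature luciferase reagent incubation.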

[3] = qHTS assay to identify small molecule agonists of the androgen receptor (AR) signaling pathway in the presence of an antagonist - cell viability counter screen (AID 1259379; active means well fitted curve in the direction sought with a large enough effect in the repeat runs; an effect the other way counts as inactive or inconclusive;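 further: MDA-kb2 human breast cancer cells carrying an MMTV luciferase reporter; nearly all actives have a fitted effect of over 25% in size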); settings: MDA-kb2 viability, CellTiter-Fluor, 16 h; series mostly up to 92.4 µM
Method in brief: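 Seed MDA-kb2 at 3,000 cells/well; incubate 5 hr, 37C, 0% CO2. Add nilutamide to 3.0uM final, then pin compounds at 15 concentrations. Incubate 16 hr. Add CellTiter-Fluor at 15 hr, read fluorescence after 1 hr.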

[4] = qHTS assay to identify small molecule agonists of the estrogen receptor beta (ER-beta) signaling pathway - cell viability counter screen (AID 1259380; active means well fitted curve in the direction sought with a large enough effect in the repeat runs; an effect the other way counts as inactive or inconclusive; further: nearly all actives have a fitted effect of over 30% in size); settings: ER-beta-bla HEK293T viability, CellTiter-Glo luminescence, 16 h; series mostly up to 92.4 µM
Method in brief: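 CellTiter-Glo read, 30 min RT, same wells as bla assay; cells ER-beta-UAS-bla HEK293T; 16 hr compound, 37C; medium 2% charcoal-stripped FBS.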

[5] = target: Androgen receptor (Homo sapiens) (UniProt P10275); assay: qHTS assay to identify small molecule agonists of the androgen receptor (AR) signaling pathway in the presence of an antagonist (AID 1259381); settings: MDA-kb2 MMTV-luciferase, AR agonist + nilutamide, 16 h; series mostly up to 92.4 µM; further: nearly all actives have a fitted effect of over 15% in size
Method in brief: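 Test compounds at 15 concentrations were incubated for 16hr with MDA-kb2 reporter cells in presence of 3.0uM nilutamide (final). Signal: ONE-Glo luciferase luminescence.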

[6] = qHTS assay to identify small molecule antagonists of the estrogen receptor beta (ER-beta) signaling pathway - cell viability counter screen (AID 1259382; active means well fitted curve in the direction sought with a large enough effect in the repeat runs; an effect the other way counts as inactive or inconclusive;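 further: HEK293T cells carrying ER-beta-UAS-bla reporter stimulated with estradiol; nearly all actives have a fitted effect of over 55% in size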); settings: ER-beta-UAS-bla HEK293T viability, CellTiter-Glo luminescence, 16 h; series mostly up to 92.4 µM
Method in brief: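 In this multiplexed counter screen, cells were seeded at 2,000 per well in medium with 2% charcoal-stripped FBS and incubated 6 hr before compound and 1nM final E2 were added. Sixteen hours later, ATP-based luminescence reported viability.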

[7] = target: Estrogen receptor (Homo sapiens) (UniProt P03372); assay: qHTS assay to identify small molecule agonists of the estrogen receptor alpha (ER-alpha) signaling pathway in the presence of an antagonist (AID 1259383); settings: VM7Luc4E2 cells, ERE-luciferase, +ICI-182,780, 22 h; series mostly up to 92.4 µM; further: top concentration of the series differs between compounds; nearly all actives have a fitted effect of over 15% in size
Method in brief: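 Stably transfected VM7Luc4E2 reporter cells, kept 5 days in charcoal-stripped serum, received ICI-182,780 at 10.0nM final before compound addition. Following 22hr incubation at 37C and 5% CO2, luciferase signal was read by luminescence.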

[8] = qHTS assay to identify small molecule agonists or antagonists of the thyroid stimulating hormone receptor (TSHR) signaling pathway - wild type cell line counter screen (AID 1259384); settings: HEK293 wild type, cAMP HTRF counter-screen; series mostly up to 92.4 µM
Method in brief: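 Counter screen in untransfected Hek293: compounds (15-point titration, triplicate) plus phosphodiesterase inhibitor Ro20-1724 added after 18 h plating; 30 min RT. Intracellular cAMP via competitive d2/cryptate immunoassay, 1 h incubation.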

[9] = target: Estrogen receptor beta (Homo sapiens) (UniProt Q92731); assay: qHTS assay to identify small molecule antagonists of the estrogen receptor beta (ER-beta) signaling pathway (AID 1259378; active means well fitted inhibition curve with a large enough effect in the signal ratio in the repeat runs, not every such curve was filed as active; the % refers to the signal ratio); settings: ER-beta-UAS-bla HEK293T, beta-lactamase FRET ratio, 16 h; series mostly up to 92.4 µM
Method in brief: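 Antagonist mode: compounds added to beta-lactamase reporter HEK293T ER-beta-UAS cells stimulated with E2 (1nM final), 16 hr at 37C. LiveBLAzer B/G FRET substrate, 2 hours room temperature, fluorescence read-out.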

Measured: Potency

Sequence of Androgen receptor (Homo sapiens) (P10275 whole entry, looked up): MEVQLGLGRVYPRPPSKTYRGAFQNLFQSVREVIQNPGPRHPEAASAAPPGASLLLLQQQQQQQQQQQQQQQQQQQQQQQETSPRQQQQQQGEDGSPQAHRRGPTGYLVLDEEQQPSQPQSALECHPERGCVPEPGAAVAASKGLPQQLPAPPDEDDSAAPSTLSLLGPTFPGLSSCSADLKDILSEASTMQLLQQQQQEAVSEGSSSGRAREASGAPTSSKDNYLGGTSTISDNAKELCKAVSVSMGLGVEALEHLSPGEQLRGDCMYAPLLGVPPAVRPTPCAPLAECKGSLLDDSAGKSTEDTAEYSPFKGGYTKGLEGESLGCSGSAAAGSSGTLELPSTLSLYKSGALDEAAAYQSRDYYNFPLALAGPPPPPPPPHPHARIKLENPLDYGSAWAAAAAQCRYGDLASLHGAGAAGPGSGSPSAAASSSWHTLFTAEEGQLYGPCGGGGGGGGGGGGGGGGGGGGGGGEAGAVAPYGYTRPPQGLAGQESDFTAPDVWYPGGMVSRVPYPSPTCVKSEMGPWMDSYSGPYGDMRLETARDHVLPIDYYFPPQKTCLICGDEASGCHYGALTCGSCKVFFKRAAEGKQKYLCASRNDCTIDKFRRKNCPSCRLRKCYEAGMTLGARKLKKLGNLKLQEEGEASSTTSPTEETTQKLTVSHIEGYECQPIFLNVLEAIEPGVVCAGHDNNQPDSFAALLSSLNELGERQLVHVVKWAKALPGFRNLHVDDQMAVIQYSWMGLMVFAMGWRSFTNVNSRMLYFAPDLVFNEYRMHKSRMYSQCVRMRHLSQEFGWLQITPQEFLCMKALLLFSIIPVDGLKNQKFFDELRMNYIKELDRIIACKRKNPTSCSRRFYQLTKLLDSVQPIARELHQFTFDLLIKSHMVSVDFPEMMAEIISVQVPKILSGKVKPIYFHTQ
Sequence of Estrogen receptor (Homo sapiens) (P03372 whole entry, looked up): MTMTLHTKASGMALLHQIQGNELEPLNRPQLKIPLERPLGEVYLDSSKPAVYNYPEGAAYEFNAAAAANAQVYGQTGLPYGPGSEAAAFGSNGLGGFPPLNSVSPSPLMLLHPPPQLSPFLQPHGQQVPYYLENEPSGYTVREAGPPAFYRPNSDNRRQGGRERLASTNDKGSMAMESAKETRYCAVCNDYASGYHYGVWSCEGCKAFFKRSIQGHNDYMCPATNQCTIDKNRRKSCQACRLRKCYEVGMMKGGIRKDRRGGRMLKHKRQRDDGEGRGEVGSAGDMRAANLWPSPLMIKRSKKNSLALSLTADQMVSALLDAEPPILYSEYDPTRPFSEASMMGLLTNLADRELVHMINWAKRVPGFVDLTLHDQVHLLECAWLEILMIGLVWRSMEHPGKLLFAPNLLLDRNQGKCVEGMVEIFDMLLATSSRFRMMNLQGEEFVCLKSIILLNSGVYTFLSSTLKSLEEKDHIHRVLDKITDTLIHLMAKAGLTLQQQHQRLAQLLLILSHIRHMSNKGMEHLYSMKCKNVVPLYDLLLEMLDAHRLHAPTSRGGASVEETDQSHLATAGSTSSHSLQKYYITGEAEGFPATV
Sequence of Estrogen receptor beta (Homo sapiens) (Q92731 whole entry, looked up): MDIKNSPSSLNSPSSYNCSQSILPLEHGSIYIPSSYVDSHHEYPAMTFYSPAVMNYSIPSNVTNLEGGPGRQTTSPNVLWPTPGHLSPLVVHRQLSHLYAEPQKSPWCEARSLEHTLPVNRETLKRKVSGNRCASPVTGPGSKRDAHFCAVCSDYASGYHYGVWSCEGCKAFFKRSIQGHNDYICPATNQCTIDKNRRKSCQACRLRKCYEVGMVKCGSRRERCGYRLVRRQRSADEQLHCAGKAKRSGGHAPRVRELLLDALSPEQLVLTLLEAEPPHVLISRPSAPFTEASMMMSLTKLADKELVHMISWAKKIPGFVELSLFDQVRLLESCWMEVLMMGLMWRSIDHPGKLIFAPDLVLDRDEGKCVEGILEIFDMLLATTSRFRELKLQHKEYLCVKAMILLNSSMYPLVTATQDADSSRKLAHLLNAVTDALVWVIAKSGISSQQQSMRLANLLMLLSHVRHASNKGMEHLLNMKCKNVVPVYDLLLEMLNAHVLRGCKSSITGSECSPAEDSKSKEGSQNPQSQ

CCC(C)NC(N)=O (centres undefined)
not listed: [9]
inactive: all other assays above

COc1ccc(S(=O)(=O)N2c3ccc(Cl)cc3[C@@](O)(c3ccccc3Cl)[C@H]2C(=O)N2CCC[C@@H]2C(N)=O)cc1OC
not listed: [5] | [8] | [9]
inactive: all other assays above

CCC(CC)CO
not listed: [9]
inactive: all other assays above

CC(=O)c1ccc2c(c1)Cc1ccccc1-2
not listed: [5] | [8] | [9]
inactive: all other assays above

CC(C)=CCOC(=O)c1ccccc1
not listed: [4] | [5] | [7]
inactive: all other assays above

OCCC(F)(F)C(F)(F)C(F)(F)C(F)(F)C(F)(F)C(F)(F)C(F)(F)C(F)(F)F
not listed: [8] | [9]
inactive: all other assays above

Cc1c(I)c(=O)n(-c2ccccc2)n1C
inactive: [1] | [2] | [3] | [4] | [6]

CC(CC=O)CCCC(C)(C)O (centres undefined)
not listed: [9]
inactive: all other assays above
